# From PubChem BioAssay
# An excerpt weighted towards active compounds, which were near 4.1% of everything screened.
# hcDAF12 agonist – H. contortus DAF-12 activation, primary screen; HEK293 hcDAF-12 lit1-tk-luc reporter, luminescence; 0% DMSO, 100% Δ7-dafachronic acid; activation, % at 6.8 µM; hit rate 1.4% among 370,000; AID 652067;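 active means activation above the mean of all tested compounds plus 3 SD, cut at about 5.5% in these data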;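 further: 100% = response to 3 µM Δ7-dafachronic acid high control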
# hgDAF12 agonist – hgDAF-12 agonism, primary luciferase screen | activation, % at 6.8 µM | HEK293 GAL4-hgDAF12 UAS-luciferase reporter, agonist luminescence; normalized to butyrate control | AID 687014 | hit rate 1.8% among 370,000;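 active means activation above a cutoff set at the mean of all screened compounds plus 3 SD, cut at about 10% in these data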;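 further: 0% = DMSO wells and 100% = sodium butyrate wells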
# DAX1 inh-1 – inhibitors of human orphan nuclear receptor DAX1 (NR0B1); AID 504766; hit rate 0.99% among 340,000; P51843; HEK293 Gal4-DAX1 luciferase reporter, luminescence; inhibition, % at 6.75 µM;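 active means inhibition above the mean over all tested compounds plus 3 SD, cut at about 4.2% in these data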;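 further: 0% = DAX1-transfected cells with DMSO and 100% = empty-vector control cells with DMSO; inhibition shows as a rise in luminescence from relieved DAX1 repression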
# Target sequence (P51843 207-470 limits assumed): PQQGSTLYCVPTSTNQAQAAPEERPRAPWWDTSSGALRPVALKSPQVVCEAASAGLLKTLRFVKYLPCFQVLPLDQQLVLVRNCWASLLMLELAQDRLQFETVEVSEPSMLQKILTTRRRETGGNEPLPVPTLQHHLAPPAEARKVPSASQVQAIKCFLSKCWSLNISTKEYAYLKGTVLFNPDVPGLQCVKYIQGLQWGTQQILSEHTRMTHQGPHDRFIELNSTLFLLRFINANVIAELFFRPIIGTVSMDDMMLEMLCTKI
# PolyA inhibitor – inhibitors of polyadenylation in S. cerevisiae; activity score, % at 12 µM; S. cerevisiae SKY197-pL101 polyadenylation reporter, beta-gal luminescence; efflux-impaired pdr1/pdr3 knockout yeast; score 100 = 6 SD above DMSO; hit rate 0.02% among 300,000;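 active means lowest replicate activity score at least 50, where 100 means six control SD above control mean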;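 further: yeast exposed to compound for 9 h at 30 °C; higher score means more reporter readthrough which indicates perturbed polyadenylation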
# ssDAF-12 act – S. stercoralis DAF-12 activation, primary screen; HEK293 ssDAF-12/GRIP1 lit1-tk-luc reporter, luminescence; % of 3 µM dafachronic acid response; activation, % at 6.8 µM; hit rate 1% among 370,000;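 active means activation above the mean over all tested compounds plus 3 SD, cut at about 0.9% in these data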;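 further: 0% = DMSO-only wells and 100% = 3 µM delta7-dafachronic acid wells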
# DAX1 inh-2 – inhibitors of DAX1 repression of SF-1 activated StAR promoter; inhibition, % at 6.8 µM; HEK293T StAR-luciferase reporter, SF-1/DAX-1 repression relief; AID 652010; hit rate 1.1% among 370,000;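 active means inhibition above the mean over all tested compounds plus 3 SD, cut at about 3.6% in these data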;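 further: 0% = DAX-1 cells with DMSO and 100% = cells lacking DAX-1 with DMSO; higher inhibition means more luminescence from relief of DAX-1 repression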
# DAX1 inh confirm – NR0B1 (human) inhibition, confirmation. shares compounds with DAX1 inh-2. HEK293T StAR-promoter luciferase reporter, SF-1/DAX-1 repression. inhibition, % at 6.8 µM. hit rate 87% among 2,400. AID 652134;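 active means inhibition above the average of every tested compound plus 3 SD, cut at about 3.8% in these data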;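 further: 0% = DAX-1 cells with DMSO and 100% = no DAX-1 control cells with DMSO; active compounds raise luminescence by relieving repression of the StAR reporter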
# SF1 AF2mut Luc – nonselective inhibitor or artifact in SF-1 mutant DAX1 counter-screen. inhibition, % at 6.8 µM. hit rate 78% among 2,400. HEK293 StAR-luciferase, SF-1 AF2 mutant, luminescence. shares compounds with DAX1 inh-2;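 active means inhibition above the mean of all tested compounds plus 3 SD, cut at about 3% in these data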;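 further: 0% = DAX-1 transfected cells with DMSO and 100% = cells without DAX-1 with DMSO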
# LXR ag – LXR-beta agonism as hcDAF-12 counter-screen; shares compounds with hcDAF12 agonist; HEK293 Gal4-LXR tk-luc reporter, luminescence, 24 h; normalized: DMSO 0%, positive control 100%; activation, % at 6.8 µM; 3,400 tested, under 10 active; AID 743027;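 active means mean percent activation of the reporter above a cutoff set as the average over tested compounds plus their standard deviation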
# Target sequence (P55055 whole entry, looked up, the tested form may be a part): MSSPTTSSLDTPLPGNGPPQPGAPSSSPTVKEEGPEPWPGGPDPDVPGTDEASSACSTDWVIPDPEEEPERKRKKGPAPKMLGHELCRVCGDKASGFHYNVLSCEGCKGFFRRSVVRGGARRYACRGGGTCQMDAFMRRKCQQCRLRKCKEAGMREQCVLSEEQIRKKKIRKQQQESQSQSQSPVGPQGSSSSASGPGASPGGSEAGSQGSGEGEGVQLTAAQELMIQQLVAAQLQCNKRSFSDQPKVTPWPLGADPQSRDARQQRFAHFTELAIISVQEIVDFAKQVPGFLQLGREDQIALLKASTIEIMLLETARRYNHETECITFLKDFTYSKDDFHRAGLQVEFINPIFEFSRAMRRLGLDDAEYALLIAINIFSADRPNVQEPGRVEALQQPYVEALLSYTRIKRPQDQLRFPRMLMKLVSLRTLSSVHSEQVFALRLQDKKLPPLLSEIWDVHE
# hcDAF12 ag – hcDAF-12 agonism, confirmation assay; activation, % at 6.8 µM; HEK293 hcDAF-12 lit1-tk-luc reporter, luminescence; % of Δ7-dafachronic acid response; shares compounds with hcDAF12 agonist; AID 743032; hit rate 61% among 3,400;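 active means mean activation across triplicate tests above the threshold derived from the earlier primary screen, cut at about 5.5% in these data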;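 further: 0% = DMSO only wells and 100% = 3 µM Δ7-dafachronic acid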
# hgDAF12 ag – confirmation of H. glycines DAF-12 agonists; shares compounds with hgDAF12 agonist; hit rate 80% among 3,300; HEK293 GAL4-hgDAF12 luciferase reporter, agonist mode; percent of butyrate response; activation, % at 6.8 µM; AID 743050;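 active means mean activation over triplicate wells above the hit cutoff derived from the earlier primary screen, cut at about 11% in these data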;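 further: 0% = DMSO low control and 100% = 2 mM sodium butyrate high control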
# LXR ag 2 – activates human LXR-beta, counter-screen for DAF-12 agonists; AID 743051; activation, % at 6.8 µM; shares compounds with hgDAF12 agonist; 3,300 tested, under 10 active; HEK293 Gal4-LXR luciferase reporter, 24 h;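 active means mean activation of the triplicate above a set limit carried over from the primary screen, none filed active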
# Numbers without * were called inactive; x = no result given; ! = not active in a repeat.
SMILES,hcDAF12 agonist,hgDAF12 agonist,DAX1 inh-1,PolyA inhibitor,ssDAF-12 act,DAX1 inh-2,DAX1 inh confirm,SF1 AF2mut Luc,LXR ag,hcDAF12 ag,hgDAF12 ag,LXR ag 2
c1ccc(Nc2nc(-c3cccnc3)cs2)nc1,10.4*,17.9*,0.7,-12.6,0.3,5.8*,7.5*,6.3*,1.5,8.1*,20.2*,1.0
CCCCNc1c(-c2ccc(SC(C)CC)cc2)nc2ccccn12 (centres undefined),6.7*!,10.9*,1.7,1.2,2.6*!,5.3*!,6.3*,3.4*,1.3,5.1,15.5*,0.7
COC(=O)C1=C(C)N(Cc2ccccc2C(F)(F)F)C(=NCc2ccccc2C(F)(F)F)NC1c1cccc(C(F)(F)F)c1 (centres undefined),2.3,0.8,x,x,-1.0,-0.4,x,x,x,x,x,x
CC1(C)OC(=O)C(=NNc2ccccc2)C(=O)O1,-1.4,-1.2,0.2,-0.2,-0.3,-1.0,x,x,x,x,x,x
COCCCNC(=O)CC1C[C@H](C(=O)N(C(C)C)C(C)C)[C@@]2(C)c3[nH]c4ccccc4c3CCN2C1=O (some centres undefined),-0.1,-2.0,0.3,x,-1.2,0.2,x,x,x,x,x,x
Cc1cccnc1NC(=O)c1ccc(S(=O)(=O)N2CCCCC2)cc1,0.5,2.1,1.9,17.7,-0.7,1.9,x,x,x,x,x,x
CCOc1ccc(-c2nnc(SCC(=O)N3CCNC3=O)o2)cc1,6.2*,13.9*,0.8,x,0.7,6.2*,11.9*,5.3*,x,x,15.0*,0.9
Cc1ccc(NC(=O)C2C3C=CC4(O3)C2C(=O)N(CCCN2CCCCC2)C4C(=O)NC2CCCCC2)cc1C (centres undefined),-1.5,-0.8,-1.0,-6.1,-1.2,0.5,x,x,x,x,x,x
COc1ccc2oc3cc(NCCN(C)C)ccc3c(=O)c2c1,9.2*,43.0*,x,x,2.2*,16.0*,21.7*,13.1*,2.2,8.4*,41.6*,1.4
O=C(CNc1nnnn1-c1ccccc1)N1CCCC1,2.6,-2.0,x,x,-0.9,0.1,x,x,x,x,x,x
O=C(Nc1ccccc1Cl)c1ccc2c(=O)n3c(nc2c1)CCC3,3.5,14.5*,0.2,x,0.0,11.7*,8.8*,5.0*,x,x,14.0*,0.5
CCN(CC)c1ccc(/C=N/N2C(=O)c3ccccc3C2=O)cc1,-0.6,-0.3,-0.6,6.7,-1.2,-0.7,x,x,x,x,x,x
CC(Cc1ccccn1)NC(=O)c1ccc(OC2CCN(CCc3ccccc3)CC2)cc1 (centres undefined),0.0,1.8,-0.4,-3.6,-0.7,-2.2,x,x,x,x,x,x
Cc1ccc(O)c(-c2cc(C(=O)Nc3cccnc3)[nH]n2)c1,1.7,18.8*,7.0*,-0.3,-0.1,4.8*,12.8*,6.2*,x,x,13.2*,0.7
O=C(NCCOc1ccccc1F)c1ccc2c(=O)n3c(nc2c1)CCC3,5.2,15.5*,1.3,x,-0.4,8.5*,7.8*,4.5*,x,x,12.2*,0.6
Cn1c(=NC(=O)c2ccco2)sc2ccccc21,19.9*,21.1*,2.7,-9.1,4.0*,7.1*,8.1*,4.9*,1.3,15.7*,20.0*,0.9
COc1ccc(C2=Nc3ccccc3N(C(=O)c3ccc4ncccc4c3)C2C(=O)NC(C)(C)C)cc1 (centres undefined),11.1*,23.0*,x,x,1.3*,5.5*,10.8*,5.8*,1.2,11.8*,15.3*,0.7
CC(/C=N/Nc1nc2ccccc2[nH]1)=C\c1ccccc1,8.8*,20.8*,2.3,-13.0,1.5*,6.9*,18.1*,7.0*,1.6,6.6*,22.7*,1.1
CCC(=O)Oc1ccc2oc(=O)cc(C)c2c1,0.6,5.8,-0.4,12.6,-1.1,-0.2,x,x,x,x,x,x
CCOc1ccc(/C=C\C(C)=N\O)cc1,1.6,13.5*,2.4,-12.1,0.4,4.9*,8.2*,6.9*,x,x,13.4*,0.5
COCc1ccc(C(=O)N2CCCC(Nc3ccc(C(C)C)cc3)C2)o1 (centres undefined),-1.4,0.3,-0.2,-6.1,-1.1,-2.9,x,x,x,x,x,x
CCOc1c2ccc(C(=O)NCCc3ccc(C)cc3)cc2nn1CC,2.0,0.3,-0.5,-4.2,-1.3,-0.3,x,x,x,x,x,x
O=C(CSc1nnc(-c2cccc(Cl)c2)n1Cc1ccco1)c1ccc(F)cc1,-2.5,-1.8,x,x,-0.9,-0.8,x,x,x,x,x,x
C/C(=N/NC(=O)CN1CCN(Cc2ccccc2Cl)CC1)c1cccc(O)c1,-1.4,4.8,x,x,-1.8,-1.4,x,x,x,x,x,x
Cc1cc(-c2ccncc2)n2ncc(-c3ccccc3)c2n1,10.8*,19.3*,x,x,2.5*,13.1*,18.8*,9.5*,1.7,10.9*,22.9*,0.8
SMILES,hcDAF12 agonist,hgDAF12 agonist,DAX1 inh-1,PolyA inhibitor,ssDAF-12 act,DAX1 inh-2,DAX1 inh confirm,SF1 AF2mut Luc,LXR ag,hcDAF12 ag,hgDAF12 ag,LXR ag 2
COc1cccc(N/C=C/C(=O)c2ccc(Cl)cc2)c1,7.1*,19.9*,1.8,-27.5,0.8,6.1*,17.2*,6.6*,2.2,8.7*,22.3*,1.4
CC1(C)CC(=O)c2c(O)cc(OCc3ccc(Br)cc3)cc2O1,4.6,14.3*,3.5,-12.7,-0.2,4.6*,12.6*,8.9*,x,x,9.4,0.7
O=C(Nc1ccc2c(c1)CCC2)c1ccccc1F,15.2*,20.0*,2.2,15.3,0.7,6.7*,13.8*,7.2*,1.8,11.6*,20.5*,1.2
COc1ccc(-c2nnc(SCC(C)C)o2)cc1,4.1,22.6*,3.1,14.0,0.7,4.8*,8.2*,3.4*,x,x,22.1*,1.2
O=C(NC1CCCCC1)c1cccs1,-0.8,2.0,-0.6,-15.5,-0.9,0.5,x,x,x,x,x,x
COc1cccc(-c2cccc3c4c([nH]c23)[C@@H]2C[C@H]3[C@@H](C(=O)N2CC4)[C@H](C)ON3C)c1,-2.1,5.1,x,x,-0.7,1.4,x,x,x,x,x,x
C/C(=N\Nc1cccc2cccnc12)c1ccc[nH]1,10.1*,20.5*,1.9,-26.2,1.3*,7.5*,14.0*,5.2*,1.3,9.9*,17.6*,0.8
